The source of these data is PubChem BioAssay (NCI).

SMILES strings stand for the structures. The panel holds about 83,000 compounds, 20% with a hit somewhere; the sample as a whole holds those more often.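 Each cell line was grown in a 96-well plate and treated with one concentration of compound for 48 hours. Values below 10 were considered active.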 Unmarked numbers belong to inactive results. Active and inactive are the calls of the source.

Some test systems named below: NCI-H23 lung; NCI-H226 lung; NCI-H322M lung; HOP-62 NSCLC; NCI-H460 lung; HOP-92 NSCLC; NCI-H522 lung; A549/ATCC NSCLC; 786-0 renal; COLO 205 colon; DU-145 prostate; K-562 leukemia; MALME-3M melanoma; MDA-MB-231 breast; RXF 393 renal; SF-268 CNS; SF-295 CNS; SF-539 CNS; UACC-257 melanoma; M14 melanoma.
Holding throughout (assay): NCI-60 one-dose screen, 48 h (100 = growth as untreated, 0 = no growth, -100 = all killed)
Common to all, as to details: 10 µM unless noted

As to `C=C(CO)[C@@H]1CC[C@]2(COC3CCCCO3)CC[C@]3(C)[C@H](CC[C@@H]4[C@@]5(C)C=C(C=O)C(=O)C(C)(C)[C@@H]5CC[C@]43C)[C@@H]12` (stereo not given in full), the growth in the assay on NCI-H23 lung was -63.6% (active); with NCI-H226 lung it was -54.3% (active); with NCI-H322M lung it was -22.6% (active); in the assay with HOP-62 NSCLC, -86.8% (active); with NCI-H460 lung it was -73.1% (active); in the assay with HOP-92 NSCLC, -92.5% (active). Moreover, the growth is -80.5% (active) with NCI-H522 lung; -77.4% (active) in the assay with A549/ATCC NSCLC; -91.2% (active) in the assay with 786-0 renal; -60.2% (active) in the assay on COLO 205 colon; -98% (active) in the assay with DU-145 prostate; -60.7% (active) with K-562 leukemia. Moreover, the growth is -78.4% (active) in the assay with MALME-3M melanoma; -58.4% (active) with MDA-MB-231 breast; -86.2% (active) with RXF 393 renal; -83.2% (active) in the assay with SF-268 CNS; -89.5% (active) with SF-295 CNS; -90.1% (active) in the assay with SF-539 CNS. Further, the growth is -64.4% (active) with UACC-257 melanoma and -65.5% (active) in the assay with M14 melanoma.
With `Nc1c(C(=O)Nc2cccc3ncccc23)sc2nc3c(cc12)C(=O)CCC3`, the growth was 53.8% in the assay on NCI-H23 lung; 62.2% with NCI-H226 lung; 62.2% in the assay on NCI-H322M lung; 39% in the assay with HOP-62 NSCLC; 19.9% in the assay on NCI-H460 lung; 41.8% with HOP-92 NSCLC. In addition, the growth with NCI-H522 lung was 11.1%; with A549/ATCC NSCLC, 49.6%; in the assay with 786-0 renal, 56.5%; with COLO 205 colon, 45.9%; in the assay with DU-145 prostate, 69.9%; in the assay on K-562 leukemia, 31.1%. The growth is 74.8% in the assay on MALME-3M melanoma; 58% in the assay on MDA-MB-231 breast; 29.3% in the assay on RXF 393 renal; 71% in the assay with SF-268 CNS; 21.3% with SF-295 CNS; 51.8% with SF-539 CNS. Further, the values for the growth in the assay on UACC-257 melanoma and in the assay on M14 melanoma were 41.6% and 50.5%, respectively.
With `O=c1oc2c(cnc3ccccc32)cc1-c1cccs1`, the growth is 101% with NCI-H23 lung; 107% with NCI-H226 lung; 104% with NCI-H322M lung; 100% with HOP-62 NSCLC; 112% in the assay on NCI-H460 lung; 102% with HOP-92 NSCLC. Besides, the growth in the assay with NCI-H522 lung is 104%; in the assay with A549/ATCC NSCLC, 104%; with 786-0 renal it was 98.8%; with COLO 205 colon, 106%; with DU-145 prostate it was 113%; with K-562 leukemia, 94.1%. For the same compound, the growth was 103% in the assay with MALME-3M melanoma; 107% in the assay on MDA-MB-231 breast; 112% in the assay with RXF 393 renal; 100% in the assay with SF-268 CNS; 105% in the assay with SF-295 CNS; 105% with SF-539 CNS. Also, the growth in the assay with UACC-257 melanoma is 108%; in the assay with M14 melanoma, 104%.
`O=C(CSc1nc2ccc([N+](=O)[O-])cc2[nH]1)Nc1cccc([N+](=O)[O-])c1`: the growth with NCI-H23 lung was 24.8%; in the assay with NCI-H226 lung, 36.5%; with NCI-H322M lung it was 83.5%; in the assay with HOP-62 NSCLC, 95.6%; with NCI-H460 lung it was 47.5%; with HOP-92 NSCLC, -14.2% (active). Also, the growth in the assay on NCI-H522 lung was 19.8%; in the assay with A549/ATCC NSCLC, 58%; with 786-0 renal, 61.6%; in the assay on COLO 205 colon, 52.5%; in the assay on DU-145 prostate, 67%; in the assay with K-562 leukemia, 36.5%. The growth in the assay on MALME-3M melanoma is 30.5%; in the assay on MDA-MB-231 breast, 73.7%; with RXF 393 renal, 60.5%; in the assay with SF-268 CNS it was 64.6%; in the assay with SF-295 CNS it was 43.8%; with SF-539 CNS it was 66.6%. In addition, the growth in the assay with UACC-257 melanoma is 42.7%; in the assay on M14 melanoma, 57.1%.
In the case of `COc1cc(C2Cc3ncccc3-c3[nH]c(=O)c4cccnc4c32)cc(OC)c1OC` (stereo not given), the growth in the assay on NCI-H23 lung was 35.3%; with NCI-H226 lung, 62.8%; in the assay on NCI-H322M lung, 55.5%; with HOP-62 NSCLC, 21.7%; with NCI-H460 lung it was 9.39% (active); with HOP-92 NSCLC, 67.5%. Also, the growth in the assay with NCI-H522 lung was -31% (active); with A549/ATCC NSCLC, 20.4%; with 786-0 renal, 33%; with COLO 205 colon it was -20% (active); with DU-145 prostate it was 23%; in the assay with K-562 leukemia, 16.3%. Further, the growth in the assay with MALME-3M melanoma was 77.6%; in the assay on MDA-MB-231 breast it was 31%; in the assay with RXF 393 renal, 8.5% (active); in the assay with SF-268 CNS, 44.1%; with SF-295 CNS it was 1.73% (active); in the assay on SF-539 CNS, -18.8% (active). Besides, the growth was 56.9% in the assay on UACC-257 melanoma and 10.3% with M14 melanoma.
Turning to `O=C(OC[C@@H]1CO1)c1cccc2c(=O)c3ccccc3[nH]c12`, the growth in the assay with NCI-H23 lung was -58.5% (active); in the assay with NCI-H226 lung it was -24.6% (active); with NCI-H322M lung, -13% (active); in the assay with HOP-62 NSCLC, -26% (active); in the assay on NCI-H460 lung, -21.8% (active); in the assay on HOP-92 NSCLC, -25.5% (active). Also, the growth in the assay on NCI-H522 lung was -49.9% (active); in the assay on A549/ATCC NSCLC, -20% (active); in the assay with 786-0 renal, -8.54% (active); in the assay on COLO 205 colon, -37.3% (active); in the assay with DU-145 prostate, -20.8% (active); with K-562 leukemia, 4.46% (active). For the same compound, the growth was -89.9% (active) in the assay with MALME-3M melanoma; -28.1% (active) in the assay with MDA-MB-231 breast; -56.9% (active) in the assay on RXF 393 renal; -31.3% (active) in the assay on SF-268 CNS; -8.88% (active) with SF-295 CNS; -38.6% (active) with SF-539 CNS. Besides, the growth is -30.8% (active) in the assay with UACC-257 melanoma and -65.8% (active) in the assay with M14 melanoma.
Consider `Cn1c(/C=C/[N+](=O)[O-])cc2ccccc21`, for which the growth was -24.5% (active) with NCI-H23 lung; 4.78% (active) in the assay with NCI-H226 lung; 105% with NCI-H322M lung; 76.7% in the assay on HOP-62 NSCLC; 62.7% in the assay on NCI-H460 lung; 84% in the assay with HOP-92 NSCLC. Moreover, the growth in the assay on NCI-H522 lung is 70.5%; with A549/ATCC NSCLC, 48%; with 786-0 renal, 75.7%; with COLO 205 colon, 12.5%; in the assay with DU-145 prostate it was -8.11% (active); in the assay on K-562 leukemia, 7.24% (active). Besides, the growth in the assay with MALME-3M melanoma is 91.4%; with MDA-MB-231 breast it was 63%; in the assay on RXF 393 renal, -97.1% (active); in the assay on SF-268 CNS it was 93.4%; in the assay on SF-295 CNS it was 40.4%; in the assay on SF-539 CNS, -53.4% (active). Also, the growth in the assay with UACC-257 melanoma was -5.1% (active); with M14 melanoma it was -70.1% (active).
With `COc1ccc(OC)c(Nc2nnc(-c3ccc(Cl)cc3)o2)c1`, the growth is 75% in the assay on NCI-H23 lung; 93.8% with NCI-H226 lung; 56.9% with NCI-H322M lung; 46.7% in the assay on HOP-62 NSCLC; 18.8% with NCI-H460 lung; 100% in the assay with HOP-92 NSCLC. Further, the growth in the assay on NCI-H522 lung was 89.9%; in the assay on A549/ATCC NSCLC, 44.7%; with 786-0 renal, 26.4%; in the assay on COLO 205 colon it was 99.1%; with DU-145 prostate it was 70%; with K-562 leukemia, 83.5%. For the same compound, the growth is 66.9% in the assay on MALME-3M melanoma; 85.6% in the assay with MDA-MB-231 breast; 90.4% in the assay with RXF 393 renal; 55.4% with SF-268 CNS; 29.2% in the assay with SF-295 CNS; 50.7% with SF-539 CNS. Also, the growth in the assay on UACC-257 melanoma is 104%; with M14 melanoma it was 93.1%.
